# ARNT TACC3 PPI – disruptors of ARNT/TACC3 protein interaction, primary screen, biochemical, AlphaScreen, single concentration; Transforming acidic coiled-coil-containing protein 3 (Homo sapiens), Q9Y6A5; AlphaScreen His-ARNT PAS-B/GST-TACC3 binding, luminescence; TACC3 fragment carries E629A point mutation; inhibition, % at 9.99 µM; 390,000 compounds, 0.66% hits; AID 623870, 2012;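 active = mean inhibition of replicates at least 50% and at least half of replicates each reaching 50%; inconclusive = half or more replicates reach 50% but mean below 50%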;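 note: 0% = complete ARNT plus TACC3 wells and 100% = ARNT alone without TACC3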
# sPLA2-III inh – human group III sPLA2 inhibitors, primary screen, biochemical, QFRET, BODIPY PC-A2 liposome substrate | Group 3 secretory phospholipase A2 (Homo sapiens), Q9NZ20 | QFRET BODIPY PC-A2 liposome hydrolysis, fluorescence | inhibition, % at 12.2 µM | 370,000 compounds, 0.56% hits;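 active = inhibition above mean plus 3 SD of compounds lying within the high and low control bounds, cut at about 19% in these data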;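 note: 0% = median of test compound wells and 100% = no enzyme DMSO wells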
# Target sequence (Q9NZ20 whole entry, looked up): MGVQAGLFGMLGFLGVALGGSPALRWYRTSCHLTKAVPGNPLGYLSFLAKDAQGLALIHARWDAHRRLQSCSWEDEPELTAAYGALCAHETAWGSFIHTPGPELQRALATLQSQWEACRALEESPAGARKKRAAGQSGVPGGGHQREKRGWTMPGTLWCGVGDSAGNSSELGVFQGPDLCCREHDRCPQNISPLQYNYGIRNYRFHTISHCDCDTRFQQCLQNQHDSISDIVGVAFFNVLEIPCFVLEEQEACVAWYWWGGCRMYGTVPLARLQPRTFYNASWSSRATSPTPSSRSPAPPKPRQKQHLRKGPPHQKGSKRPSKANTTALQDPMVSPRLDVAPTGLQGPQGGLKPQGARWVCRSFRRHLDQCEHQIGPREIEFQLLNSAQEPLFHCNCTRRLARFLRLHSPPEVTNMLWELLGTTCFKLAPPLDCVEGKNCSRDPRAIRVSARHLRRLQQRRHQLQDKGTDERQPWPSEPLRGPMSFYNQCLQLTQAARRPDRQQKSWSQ
# AI-2 QS modul – Vibrio harveyi AI-2 quorum sensing modulators, primary screen, JMH597 strain, luminescence/OD600 ratio. Vibrio harveyi JMH597 AI-2 luminescence/OD600 ratio, 9 h; hits give low values; strain lacks LuxN and CqsS sensors; 0 = neutral-control median. activity change, % at 7.5 µM. 300,000 compounds, 0.4% hits. AID 2094, 2009; in the data active = activity change below about -75%, passing the limit was not always enough; inconclusive = no clear call, values can overlap the other calls;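 note: luminescence divided by OD600 gain over 9 h not by final OD600 alone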
# Rin1 Abl inh – inhibitors of Rin1-Abl protein binding, primary screen, biochemical, TR-FRET. inhibition, % at 7.35 µM. 360,000 compounds, 0.4% hits. AID 588664, 2011; in the data active = inhibition above about 5%, passing the limit was not always enough
# Active calls of the source: *; u = inconclusive; x = not tested or not shown; + = active, no number. Rows were chosen to be rich in hits. Some 1.5% of all compounds tested hit in one or more screens of this group.
SMILES,ARNT TACC3 PPI,sPLA2-III inh,AI-2 QS modul,Rin1 Abl inh
Cc1[nH]n(-c2ccccc2)c(=O)c1/C=N/NC(=O)c1cccc([N+](=O)[O-])c1,31*,1,x,-2
COc1cc(CNCc2ccccn2)ccc1OCC(=O)NC1CCCCC1,47*,3,26,-1
C[C@H]1CCCCO[C@H](CN(C)S(C)(=O)=O)[C@@H](C)CN([C@@H](C)CO)C(=O)c2cc(NC(=O)c3ccncc3)ccc2O1,1,x,x,x
C[C@H](O)C#Cc1cnc2c(c1)C(=O)N([C@@H](C)CO)C[C@@H](C)[C@@H](CN(C)C(=O)c1ccc(F)cc1)O2,6,x,x,x
Cc1ccc(S(=O)(=O)N(C)C[C@@H]2Oc3c(NC(=O)NC4CCCCC4)cccc3C(=O)N([C@H](C)CO)C[C@@H]2C)cc1,+,x,x,x
CCn1c(N2CCC(C)CC2)nc2c1c(=O)n(C)c(=O)n2C,x,26*,28,2
Fc1ccccc1CSc1nnc(-c2cccnc2)o1,-6,2,-92*,3
COc1ccc(NC(=O)Nc2cccc3c2O[C@@H](CN(C)CC2CCCCC2)[C@H](C)CN([C@@H](C)CO)C3=O)cc1,6,x,x,x
COc1cccc2sc(Nc3nnc(-c4cccs4)o3)nc12,2,-4,-165*,3
C[C@H]1CN([C@@H](C)CO)C(=O)CCCn2nncc2CO[C@H]1CN(C)C(=O)Nc1ccc(N2CCN(C)CC2)cc1,12,x,x,x
O=C(Nc1nc(-c2ccccn2)cs1)C1CC1,x,3,51,-1
C[C@H](CO)N1C[C@H](C)[C@@H](CN(C)C(=O)CC2CC2)Oc2cc(C3=CCCC3)ccc2S1(=O)=O,4,x,x,x
C=CCNc1nc2c3ccccc3n(C(C)=O)c2s1,+,4,21,-2
C#CCOCCOCCOCCNc1nc(N2CCN(C(=O)[C@H]([C@@H](C)CC)n3cc([C@@H](N)Cc4ccc(O)cc4)nn3)CC2)nc(N2CCN(C(=O)[C@H](Cc3ccc(O)cc3)n3cc([C@@H](N)CC(C)C)nn3)CC2)n1,4,-18,18,8
S=c1[nH]nc(-c2cc(-c3ccccc3)n[nH]2)n1/N=C/c1cccc2ccccc12,x,9,x,x
CC(C)N1CCc2c(sc(NC(=O)c3ccc([N+](=O)[O-])o3)c2C(N)=O)C1,-11,10,-90*,-16
CCC1(c2ccccc2)NC(=O)N(CC(=O)NCc2ccncc2)C1=O (stereo not drawn),-5,3,27,2
COc1ccc2c(n1)Sc1nc3ccccc3nc1N2,8.9*,-11,6,-3
O=C(N/N=C(\c1ccccc1)c1cccnc1)c1cccc(F)c1,57*,2,9,0
Nc1c(C(=O)NC2CC2)sc2nc3c(c(-c4ccco4)c12)CC/C3=C/c1ccco1,8,x,x,13*
C[C@@H]1CN([C@H](C)CO)C(=O)CCCn2cc(nn2)CO[C@H]1CN(C)Cc1ccc(C(=O)Nc2ccccc2N)cc1,7,x,x,x
O=C(NCC1(N2CCCCC2)CCCCC1)c1ccc(NS(=O)(=O)c2ccccc2)cc1,+,1,19,4
NC(=O)c1ccc(NC(=O)CSc2nncn2-c2ccccc2)cc1,-4,2,14,0
O=C(C[C@H]1CC[C@H](NC(=O)C2CC2)[C@@H](CO)O1)NC1CCC1,-13,x,x,x
COc1ccc(NC(=O)N[C@@H]2CC[C@@H](CCn3cc(-c4ccccn4)nn3)O[C@@H]2CO)cc1,48*,x,x,x
SMILES,ARNT TACC3 PPI,sPLA2-III inh,AI-2 QS modul,Rin1 Abl inh
CCC1(c2ccccc2)NC(=O)N(CC(=O)NCc2ccc(OC)cc2)C1=O (stereo not drawn),x,4,-80*,2
CN(C)c1ccc(C=c2c3ccccc3n3c2cc(-c2ccc(Cl)cc2)[n+]3C)cc1,1,48*,x,-4
O=c1c2ccccc2ncn1-c1cccc([N+](=O)[O-])c1,15,20*,8,1
O=C(NCc1ccccn1)c1cc(-c2ccccc2)on1,-8,4,-25,-3
CN(C)S(=O)(=O)c1cccc(NC(=O)COC(=O)c2ccc([N+](=O)[O-])o2)c1,64*,5,50,3
COc1cc2c(cc1OC)-c1cc(Nc3ccccc3)nc(=O)n1CC2,26,10,6,2
O=c1[nH]nc(N=Nc2c(O)[nH]c3ccc(F)cc23)c(=O)[nH]1,63*,2,x,-3
O=C(Nc1cccc2ncccc12)c1ccc([N+](=O)[O-])o1,x,2,-109*,-4
CCN=c1scc(-c2ccccc2)n1/N=C/c1ccccn1,61*,x,-9,-1
CCN(CC)c1ccc(/C=C/c2cccc[n+]2C)c(OC)c1,5,-31,-9,-32
C[C@@H]1CN([C@H](C)CO)C(=O)c2cc(NS(C)(=O)=O)ccc2O[C@@H]1CN(C)Cc1ccc(C(=O)O)cc1,-9,x,x,x
COc1ccc(NC(=O)COC(=O)c2ccc([N+](=O)[O-])o2)cc1Cl,43,-2,-89*,4
C[C@H]1CCCCO[C@H](CN(C)C(=O)Nc2cccc3ccccc23)[C@@H](C)CN([C@@H](C)CO)C(=O)c2cc(NC(=O)C3CCCCC3)ccc2O1,-4,x,x,x
O=C(C[C@H]1C=C[C@@H](NS(=O)(=O)c2ccc(F)cc2)[C@H](CO)O1)N1CCN(c2ccccc2)CC1,0,x,x,x
C[C@H]1CN([C@@H](C)CO)C(=O)Cc2cc(NS(=O)(=O)c3ccc(F)cc3)ccc2O[C@@H]1CN(C)CC1CCCCC1,4,x,x,x
C[C@H]1CN([C@@H](C)CO)C(=O)c2cc(NC(=O)CCN3CCOCC3)ccc2O[C@H]1CN(C)Cc1ccc(Oc2ccccc2)cc1,-2,x,x,x
Cc1ccc(Sc2ncccc2C(=O)O)cc1,-28,11,-80*,0
O=C1C(=O)c2ccccc2C(O)=C1CCCCl,37*,x,-19,0
Cc1[nH]n(-c2ccccc2)c(=O)c1C(C[N+](=O)[O-])c1ccccc1Cl (stereo not drawn),33,-5,24,2
COC(=O)C1C(O)C(C)C(O)C(C)(O)/C=C\C=C(/C)C(=O)Nc2c(C)c(OC(C)=O)c3c(c2O)C(=O)C(C)=C2OCOC(=C23)/C(C)=C/C(C)(O)C(O)C(C)C1O (stereo not drawn),29,-15,-160*,-2
O=C(NCc1cccs1)c1cc(-c2ccccc2)on1,-7,-3,-5,1
COc1ccccc1NC(=O)CCC(=O)O,-4,2,5,2
C[C@H]1CN([C@@H](C)CO)C(=O)c2cccc(NC(=O)C3CCCCC3)c2O[C@H]1CN(C)CC1CC1,-5,x,x,x
CCOC(=O)N1CCN(Cc2cc(Cl)c3cccnc3c2O)CC1,x,-7,-78*,x
O=C(Nc1ccc2c(c1)nc1n2CCN(Cc2ccccc2)C1)c1cccs1,43*,-2,5,0
CC/C(=N\Nc1ccnc2cc(Cl)ccc12)c1ccc(O)cc1,12,0,6,1
COc1ccc(NC(=O)N[C@H]2CC[C@H](CCn3cc(-c4ccccc4)nn3)O[C@H]2CO)cc1,-11,x,x,x
COc1ccccc1CNC(=O)C[C@@H]1C[C@@H]2c3cc(NC(=O)Cc4ccncc4)ccc3O[C@@H]2[C@H](CO)O1,41*,x,x,x
c1ccc(Cc2nc(-c3ccccn3)no2)cc1,9,-1,-48,-4
